# Screening results: PubChem, National Center for Advancing Translational Sciences (NCATS)
# A selection: hits, their analogues and other compounds. The true share with any hit is near 10%.
# G9a block: inhibitors of human histone lysine methyltransferase G9a. Q96KQ7. actives 8.8% (n = 350,000). G9a H3K9 monomethylation, AlphaScreen, 2 h. Potency, µM (doses to about 102 µM), for inactives: at the top dose activity, negative = inhibition, usual class: inhibitors; also: potency is read from the fitted curve at half-maximal effect; nearly all actives have a fitted effect of over 75% in size
# Target sequence (Q96KQ7 913-1193 limits assumed): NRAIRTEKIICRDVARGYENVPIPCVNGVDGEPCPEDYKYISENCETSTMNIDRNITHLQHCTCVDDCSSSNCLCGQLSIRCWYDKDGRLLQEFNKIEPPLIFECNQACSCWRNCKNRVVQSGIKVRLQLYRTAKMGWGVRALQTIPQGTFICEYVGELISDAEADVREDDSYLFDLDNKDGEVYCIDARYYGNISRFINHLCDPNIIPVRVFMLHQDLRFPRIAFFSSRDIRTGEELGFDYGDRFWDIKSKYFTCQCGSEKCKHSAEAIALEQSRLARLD
#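 Step 1: enzyme (final 20 nM) with compound, 15 min RT. Step 2: substrate peptide 500 nM and SAM 20 uM, 2 h RT. Step 3: anti-H3K9me1 antibody and AlphaScreen beads, 10 min, then plate read.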
# CCT chaperon mod: changes cytosolic chaperonin activity | purified chaperonin ATPase assay, HTRF ADP detection, 30 min | activity change, % (test concentration not listed), hits read low | actives 0.3% (n = 360,000) | AID 651819; in the data active = activity change below about -30%
#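 We incubate TRiC, 40 or 20 nM final, with library compounds at 76 uM and 10 uM ATP for 30 min at 37 °C. ADP formed is detected with Transcreener HTRF reagents after 30 min at room temperature.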
# VDR inhibitor: blocks the human vitamin D receptor; P11473; VDR-SRC2-3 peptide fluorescence polarization, 2 h; Potency, µM, without a hit: max response, negative = inhibition, hits mostly inhibitors; actives 0.93% (n = 400,000); also: potency is read from the fitted curve at half-maximal effect
#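 Compounds are added to VDR with labelled SRC2-3 coactivator peptide and held 2 h at room temperature. Inhibition of the VDR–peptide interaction is then read as a change in fluorescence polarization.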
# Sfp PPTase inh: Sfp phosphopantetheinyl transferase inhibition; Q9F4F7; Biochemical Sfp PPTase activity, qHTS; Potency, µM, for inactives: largest response in the series, negative = inhibition, usual class: inhibitors; actives 3.5% (n = 310,000); AID 1490;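 also: the enzyme is Sfp with the accession as filed and its product quenches rhodamine fluorescence; potency is read from the fitted curve at half-maximal effect; 0% = enzyme reaction without inhibitor and -100% = no enzyme wells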
#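 Reaction rates are the 30-min fluorescence difference (ex 525, em 598 nm) in wells containing 15 nM Sfp, 5 uM rhodamine-CoA and 12.5 uM BHQ-2-YbbR at pH 7.6 with 10 mM MgCl2.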
# Mm-Cpn inhibitor: M. maripaludis TRiC chaperonin inhibition. actives 0.031% (n = 330,000). purified Mm-Cpn ATPase, ADP Transcreener TR-FRET. Potency, µM (titrated, usually from 76.9 µM), for the others: top-dose activity, negative = inhibition, actives largely listed as inhibitors; also: potency is read from the fitted curve at half-maximal effect; nearly all actives have a fitted effect of over 80% in size
#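 Inhibition of chaperonin ATP hydrolysis is measured as reduced ADP production, detected by competitive TR-FRET in which signal falls with ADP. Final enzyme 25 nM and ATP 10 uM, reacted 30 min at 37°C.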
# PLK1 PBD inh: blocks phosphopeptide binding to human PLK1 polo-box domain; actives 2.8% (n = 360,000); Potency, µM, without a hit: max response, negative = inhibition, actives largely listed as inhibitors; P53350; Plk1 PBD binding of FITC phosphopeptide, fluorescence polarization; also: potency is read from the fitted curve at half-maximal effect; series mostly up to about 57 µM; nearly all actives have a fitted effect of over 65% in size
# The depositor's hits bear a star; u = inconclusive; x = not tested or not shown; [ ] = another dose, or the depositor's remark. Unless noted, calls follow the shape of the dose curve; as a rule, active = well fitted curve in the direction sought with a large enough effect; inconclusive = small, poorly fitted or top-dose-only effect, or another doubt; inactive = no such curve, though single readings can be large; an effect the other way counts as inactive or inconclusive. Unless noted, % is scaled to controls: 0 for no effect and ±100 for the full control effect.
SMILES,G9a block,CCT chaperon mod,VDR inhibitor,Sfp PPTase inh,Mm-Cpn inhibitor,PLK1 PBD inh
O=C(O)CC(Cn1[nH]nnc1=S)c1ccccc1 (configuration not stated),8.9µM*,-1,-8%,40µM*,3%,u
Cc1cccc(C(=O)Nc2ccc(N3CC=C(c4ccccc4C)CC3)c(C(=O)O)c2)c1,u,x,6%,x,x,x
COc1cc2c(cc1OC)C(C)N(C(=O)c1cc(Cl)nc(Cl)c1)CC2 (configuration not stated),8%,-2,16%,18%,0%,-16%
CCN1CCN(c2ncc3c(n2)CC(c2ccc(OC)c(OC)c2)CC3=O)CC1 (configuration not stated),-13%[59 µM],2,0%,0%,1%,-7%
COc1ccc(C(=O)N2CCN(c3nc4c(OC)cccc4s3)CC2)cc1OC,10%[59 µM],x,16%,x,x,x
O=C(NNc1ccccc1C(F)(F)F)c1sccc1Br,18µM*,0,u,-5%,-2%,-8%
COc1cccc(-c2nc(CS(=O)CC(=O)NCc3ccccc3Cl)c(C)o2)c1 (configuration not stated),35µM*,1,-12%,u,-4%,-23%
C=CCn1c(C)cc(-c2csc(N)n2)c1C,u,-1,41%,40µM*,0%,u
COCCN1CCN(Cc2nc(Cc3ccc(OC)c(OC)c3)no2)CC1,-30%,0,2%,12%,-1%,2%
CC(C)(C)c1ccc(C(=O)N/N=C/c2ccccn2)cc1,34%,0,12%,-14%,1%,4%
CCn1c([N+](=O)[O-])nc2c1c(=O)[nH]c(=O)n2C,40µM*,1,4%,-5%,-1%,-17%
CNC(=O)/C(C#N)=C/c1ccc(-c2ccc(OC)cc2[N+](=O)[O-])o1,u,0,-10%,9%,-1%,-8%
O=C(OCC(=O)C12CC3CC(CC(C3)C1)C2)c1ccc(O)cc1,x,-3,u,x,-2%,-11%
Cc1ccc([N+](=O)[O-])c(NC(=O)COC(=O)C2CC3CCCC(C2)C3=O)c1C (configuration not stated),79µM*,2,-22%,14%,-1%,-5%
COc1ccccc1N1C(=O)C2C3C=CC(CC3)C2C1=O (configuration not stated),x,-1,-22%,19%,0%,-13%
CCN(CC)CCCNC(=O)c1cc(-c2ccc(OC)c(OC)c2)on1,4%[59 µM],x,-8%,x,x,x
CC(C)Cn1c(=S)[nH]c2cc(Cl)ccc21,6.3µM*,2,-17%,-30%,3%,24µM*
CC(=O)Oc1oc(-c2ccccc2)nc1/C=N/c1ccccn1,u,-1,22µM*,u,2%,9.5µM*
Cc1ccc(OCCSc2nnc(-c3ccncc3)n2C)cc1,40µM*,-2,-1%,10%,0%,1%
NS(=O)(=O)c1ccc(CCNC(=S)NC2CCCCC2)cc1,9%,0,-1%,5%,0%,-15%
Cc1ccc(S(=O)(=O)NCc2ccncc2)cc1,18%,-1,24%,19%,0%,-9%
CCc1nc(Nc2cccc(F)c2)c2oc3ccccc3c2n1,45µM*,-5,-22%,1%,-2%,0%
CC1CCC(C(C)C)C(OC(=O)Cn2c(-c3ccccc3)[n+](C)c3ccccc32)C1 (configuration not stated),10%,-3,-11%,-9%,1%,-13%
CC(C)C1Nc2ccc(C(=O)NCc3ccco3)cc2NC1=O (configuration not stated),79µM*,-3,-17%,-1%,0%,-17%
O=C(O)c1ccccc1NC(=O)c1ccccc1Nc1ccccc1,u,-1,-3%,-3%,0%,30µM*
SMILES,G9a block,CCT chaperon mod,VDR inhibitor,Sfp PPTase inh,Mm-Cpn inhibitor,PLK1 PBD inh
Cc1ccc(NCc2cccnc2)cc1,56µM*,-3,1%,10%,-2%,-11%
COc1ccc(N2CC(C(=O)Nc3nnc(SCC(=O)N4CCCC4)s3)CC2=O)cc1 (configuration not stated),x,-1,-11%,-8%,1%,-22%
COCCn1c(=O)c(-c2ccc(F)c(F)c2)nc2cncnc21,-2%[12.7 µM],x,-7%,-6%,x,x
COc1ccccc1NC(=O)Cn1c(=O)n(CC2CCC(C(=O)NCCc3ccccc3)CC2)c(=O)c2ccccc21 (configuration not stated),-1%[59 µM],x,13%,x,x,x
COC(=O)c1cc2sccc2n1Cc1c(C)cc(C)cc1C,22%[59 µM],x,1%,x,x,x
COc1cccc(OCc2nc3ccccc3n2CCOc2ccc(C)cc2)c1,4%[59 µM],x,14%,x,x,x
CN1CCN(c2nc3c(c(=O)[nH]c(=O)n3C)n2CCCSc2nnnn2-c2ccccc2)CC1,25µM*,2,-11%,12%,0%,-10%
COC(=O)NC(c1cccc(C)c1)[C@]1(C(C)=O)CCOC1=O (some centres not stated),x,x,x,2%,x,x
O=C(COC(=O)c1ccc2c(c1)C(=O)N(c1cccc3ncccc13)C2=O)c1ccc(Cl)cc1,3%[59 µM],-1,-1%,28µM*,2%,-7%
CC(C)C(=O)N(c1ccc2oc(=O)sc2c1)S(=O)(=O)c1ccccc1,3.2µM*,1,79µM*,18µM*,1%,-11%
